Reference: PubChem BioAssay AID526 (National Center for Advancing Translational Sciences (NCATS), 2006)
Among all 67,000 compounds or so, fewer than 10 were called active. Calls come from the whole dose curve; as a rule, active = well fitted activation curve with a large enough effect (not every such curve was filed as active); inconclusive = small, poorly fitted or top-dose-only effect, or another doubt; inactive = no such curve, though single readings can be large or run the other way. Not all results are given here.

Experiment: Ubiquitin-GFP Assay
Conditions: Ubiquitin-GFP reporter cells, proteasome inhibition, GFP fluorescence, untreated = 0%, 10 µM MG-132 = 100%; series mostly up to 45.9 µM; activation (GFP accumulation): at the top concentration
From the text: NIH Chemical Genomics Center [NCGC]
NIH Molecular Libraries Screening Centers Network [MLSCN]
The ubiquitin-proteasome pathway is present within all eukaryotic cells and plays roles in normal cellular functions and disease-related dysfunction. Proteins are tagged with a poly-ubiquitin chain that targets them for the proteasome, a multimeric protease, that degrades the protein into peptides and free ubiquitin. The proteasome has a key role in regulating cell cycle and growth and is known to control the levels of cyclins and CDK inhibitors as well as tumor suppressor proteins. Additionally, the activation of NF- B is controlled by ubiquitin-labeling and degradation of the inhibitory protein I B . […] With this in mind, proteasome inhibitors such as MG-132 and PS-341 have been used to inhibit tumor cell growth.
A cellular assay for ubiquitin-proteasome function was used to find chemical probes of this pathway. The assay used an ubiquitin-GFP construct expressed in U2OS cells (BioImage). Under basal conditions little GFP can be detected as it is degraded by the proteasome. However, treatment of the cells with a proteasome inhibitor such as MG-132 results in a rise in GFP levels that can be detected in as little as four hours. We used the Acumen-Explorer laser plate cytometer having a 488 nm laser as an excitation light source to detect the GFP. Compounds were screened in 1536-well plates using qHTS with a concentration-titration series range that varied from 46 uM to 2.9 nM.
NCGC Assay Protocol Summary:
Cells (U20S ps 2042) expressing ubiquitin (G76V-GFP) were maintained in DMEM with Glutamax-1 and high glucose, 10% FBS, 1% (v/v) penicillin-streptomycin, 0.5 mg/mL Geneticin (G418). The cells were seeded in 1536-well plates using a solenoid-based dispenser at 700 cells/5ul in DMEM medium with Glutamax-1 and high glucose containing 0.5% FBS, w/o phenol red, 25 mM HEPES. The plates were incubated at 37 °C/5% CO2 overnight. Then 23 nl of MG-132 in DMSO was added to the control wells at a final concentration of 10 uM. Next, 23 nL of library compounds in DMSO were added to the sample wells. The plates were incubated for 4 hrs at 37 °C/5% CO2. Following this incubation the plates were read on the Acumen using a cell object definition of 15 to 100 um in width and depth and a window of Total Intensity of between 77,200 and 2,720,000 FLU to enumerate GFP-expressing cells.
The %Activity was determined from the basal and MG-132 treated control wells. %Activity was determined by normalizing to the difference in signal between basal cells (0% Activity) and cells incubated with 10 uM of the proteasome inhibitor MG-132 (100% Activity). Concentration-response curves were fitted to the signals arising from the GFP fluorescence.
Assay Protocol Summary Table
Sequence Parameter Value Description
2. Time O/N 37C incubation
4. Compound 23 nL Libraries (46 uM to 2.9 nM)
5. Time 4 hr 37C incubation
6. Detector Acumen Total Intensity, GFP fluorescence (488 ex/515 em)
Keywords: NIH Roadmap, MLSCN, MLI, MLSMR, BioImage, proteasome, ubiquitin-GFP, qHTS, NCGC

| Structure (SMILES) | activation (GFP accumulation) |
| --- | --- |
| Cc1cc(C(=O)O)c(S(C)(=O)=O)s1 | 4.58% (inactive) |
| CCn1nnc(NC(=O)c2cc(Cl)c(OC)c(Cl)c2)n1 | -4.01% (inactive) |
| CCC(c1nnnn1C1CCCC1)N(Cc1cccs1)Cc1cc2cccc(C)c2[nH]c1=O (stereo not drawn) | 2.3% (inactive) |
| Cc1ccccc1CSc1nnc(-c2ccccn2)n1N | 6.85% (inactive) |
| Cn1c(=O)c(CCc2ccccc2)nc2cnc(Nc3ccccc3)nc21 | 10% (inactive) |
| COc1ccccc1CN1CC2(CCN(S(=O)(=O)c3ccccc3)CC2)C1 | -3.1% (inactive) |
| CC(C)(O/N=C(\C(=O)N[C@@H]1C(=O)N2C(C(=O)[O-])=C(C[n+]3ccccc3)CS[C@@H]12)c1csc(N)n1)C(=O)O | -4.26% [at 20.5 µM] (inactive) |
| CCc1cc(Br)ccc1NC(=O)C1CCCO1 (stereo not drawn) | -1.25% (inactive) |
| O=C(O)c1c(Br)c(Br)c(Br)c(Br)c1C1c2ccc(O)cc2Oc2cc(O)ccc21 | 5.65% [at 9.17 µM] (inactive) |
| CS(=O)(=O)N1CCC2(CC1)CN(c1ccncc1)C2 | 1.35% (inactive) |
| NCC(=O)[C@@H](O)[C@H](O)[C@H](O)CO | 1.45% [at 9.17 µM] (inactive) |
| O=C(c1ccco1)N1CCC[C@@]2(CCN(c3ccccc3)C2)C1 | -4.44% (inactive) |
| Cc1ccc(-c2cc(C(F)(F)F)n3nc(C(=O)N4CCCC4)cc3n2)cc1 | 6.67% [at 9.17 µM] (inactive) |
| CC(C)CSC[C@@H]1O[C@H](n2cnc3c(N)nccc32)[C@H](O)[C@@H]1O | -1.11% [at 9.17 µM] (inactive) |
| O=C(Nc1nc2ccc(S(=O)(=O)N3CCCC3)cc2s1)C1CCCO1 (stereo not drawn) | 5.33% (inactive) |
| O=C(Cn1ccc(=O)[nH]c1=O)Nc1ccc(C(=O)O)c(O)c1 | -3.58% [at 9.17 µM] (inactive) |
| CNc1cc(-c2c(C)noc2C)ncn1 | 7.32% (inactive) |
| CCOC(=O)c1cc(C)sc1NC(=O)C1CCC1 | 2.63% (inactive) |
| CC(Sc1sc(=S)sc1SC(C)C(=O)O)C(=O)O (stereo not drawn) | 5.41% (inactive) |
| CCCOc1ccc(-c2nc(N)n[nH]2)cc1 | -14.6% (inactive) |
| CC(C)NS(=O)(=O)c1ccc(CCC(=O)N2CCOCC2)cc1 | 2.5% (inactive) |
| CCOC(=O)c1sc(/N=C/Nc2nc(C)c(C(=O)OCC)s2)nc1C | 1.72% (inactive) |
| CCCCCCCCCCCC(=O)O[C@H](CC(=O)O)C[N+](C)(C)C | -2.55% (inactive) |
| CC(=O)O[C@]1(C(C)=O)CC[C@@H]2[C@@H]3C=C(C)C4=CC(=O)CC[C@@]4(C)[C@H]3CC[C@]21C | 1.15% [at 20.5 µM] (inactive) |
| CCCSC1=C(C#N)C(c2ccccc2C)C(C(=O)OC)C(=O)N1 (stereo not drawn) | -1.15% (inactive) |
| Nc1ccc2[nH]cc(CCC(=O)O)c2c1 | -1.62% [at 9.17 µM] (inactive) |
| Cn1c(NC(=O)c2ccc3c(c2)OCO3)cc(=O)n(C)c1=O | -2.17% (inactive) |

| Structure (SMILES) | activation (GFP accumulation) |
| --- | --- |
| N#CCCn1c(=O)c(-c2cc(F)cc(F)c2)nc2cnc(Oc3ccccc3)nc21 | -6% (inactive) |
| CCCCNc1nc(C)nc2c1nc(-c1ccccc1)n2CCCCN(CC)CC | 16.4% (inactive) |
| Cc1ccc(N2CCN(S(=O)(=O)c3ccc(F)cc3)CC2)c(C)c1 | -6.67% (inactive) |
| CN(Cc1ccco1)c1cc(-c2ccccc2C(F)(F)F)ncn1 | -2.57% (inactive) |
| COCCn1c(=O)c(CCc2ccccc2)nc2cnc(N3CCNCC3)nc21 | 9.28% (inactive) |
| CCCCN(CCCC)C(=O)CCS(=O)(=O)c1ccc2c(c1)n(C)c(=O)c(=O)n2C | -6.4% (inactive) |
| COc1cccc(-c2cc(NCCc3c[nH]c4ccc(OC)cc34)ncn2)c1 | -1.75% (inactive) |
| Cc1ccccc1N1CCN(S(=O)(=O)C[C@@]23CC[C@H](C[C@H]2NC(=O)[C@@H](N)CCS(C)(=O)=O)C3(C)C)CC1 | -0.202% (inactive) |
| O=C(C1CCN(S(=O)(=O)c2cnc[nH]2)CC1)N1CCN(Cc2ccc3c(c2)OCO3)CC1 | 9.52% (inactive) |
| Nc1cc(OC(=O)c2ccccc2Br)nn1S(=O)(=O)c1ccccc1 | -17.3% (inactive) |
| CN1[C@@H]2CC[C@H]1CC(NC(=O)c1nn(C)c3ccccc13)C2 (stereo partly drawn) | -8.43% (inactive) |
| O=C(/C=N/O)Nc1ccccc1 | -1.72% (inactive) |
| CCOc1ccccc1-n1c(SCC(=O)N2CCCC2)nnc1-c1ccoc1C | 4.13% (inactive) |
| CN1CCN(c2ncncc2-c2ccc(C(=O)N(C)C)cc2)CC1 | -6.06% (inactive) |
| O=C(c1cc(C(F)(F)F)cc(C(F)(F)F)c1)N1CCC2(CCCN(c3ccccn3)C2)CC1 | -3.52% (inactive) |
| COC(=O)Nc1nc2ccc(Sc3ccccc3)cc2[nH]1 | -2.7% [at 20.5 µM] (inactive) |
| CCOC(=O)C1CCN(C(=O)COc2cc(C)c(Br)c(C)c2)CC1 | 1.64% (inactive) |
| COCCn1c(=O)c(C)nc2cnc(N(C)C)nc21 | 0.246% (inactive) |
| Cc1ccc(S(=O)(=O)c2nc(NCCCn3ccnc3)sc2Cl)cc1 | -1.98% (inactive) |
| COc1ccccc1-c1cc(NCc2cccs2)ncn1 | -4.8% (inactive) |
| Cc1c(NC(=O)c2cccnc2)c(=O)n(-c2ccccc2)n1C | 4.26% [at 20.5 µM] (inactive) |
| COc1cccc(N2C(=O)CC(N3CCN(S(=O)(=O)c4ccccc4)CC3)C2=O)c1 (stereo not drawn) | -2.38% (inactive) |
| Cc1cc(C(F)(F)F)nn1CC(=O)N1CCCC1 | 0.102% (inactive) |
| CC(=O)N1CCC2(CCCN(Cc3ccc(C#N)cc3)C2)CC1 | -2.4% (inactive) |
| CC(NC(=O)c1cc(-c2ccccc2)on1)c1ccccc1 (stereo not drawn) | -6.8% (inactive) |
| N#CCCn1cnc2ccccc21 | -0.926% (inactive) |
